In PubChem BioAssay (NCI):
This is part of a sample that, as a whole, favours compounds with a hit. Of some 83,000 tested, about 20% had one in any assay.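 In brief: 96-well plates, 48 h treatment, single concentration, percent growth endpoint.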 Active and inactive are the calls of the source.

Each compound was assayed on HOP-62 NSCLC (assay: NCI-60 one-dose screen, 48 h (100 = growth as untreated, 0 = no growth, -100 = all killed)). Conditions: 10 µM.
Procedure: Growth inhibition of the HOP-62 human Non-Small Cell Lung tumor cell line is measured as a screen for anti-cancer activity. Cells are grown in 96 well plates and exposed to the test compound for 48 hours. Compounds are tested at a single concentration, which is 10^-5 M for most compounds. The reported endpoint is percent growth (GI% or GIPRCNT), where numbers from 0 - 100% represent growth inhibition, and numbers from -100% - 0 represent cell death. For example, a value of 40 represents 60% growth inhibition. A value of 0 means no net growth occurred over the course of the experiment. A value of -40 indicates 40% of cells at the beginning of the experiment died by the end of the experiment. A value of -100 means all cells are dead at the end of the experiment.
NCI-60 Human Tumor Cell Lines Screen was performed using the standard one-dose NCI protocol, which is described in more detail at https://dtp.cancer.gov/discovery_development/nci-60/default.htm.
Compounds with GIPRCNT values below 10 were considered active. Activity score was based on GIPRCNT using the following formula: […]
Score is 0 for GIPRCNT values of 100 or above, 50 for GIPRCNT values of 0, and 100 for GIPRCNT values of -100.
In the case of CNC(=O)c1ccccc1CC1(O)c2ccccc2Oc2ccccc21, the growth is reported as 71.4% (inactive).
With CCN(CC)CCNc1ccc(CO)c2sc3ccccc3c(=O)c12 the growth was 43.3% (inactive).
With NCC(=O)CCC(=O)O the growth was 99.1% (inactive).
NC(=O)N/N=C\c1ccco1 was tested, and the growth was 112% (inactive).
In the case of CC(=O)OCC(=O)[C@@]1(O)CC[C@H]2[C@@H]3CC[C@@H]4C[C@H](O)CC[C@]4(C)[C@H]3C(=O)C[C@@]21C, the growth is reported as 105% (inactive).
COc1ccc2c(NCCCCCCCCNc3c4ccccc4nc4cc(OC)ccc34)c3ccccc3nc2c1 was tested, and the growth was -99.2% (active).
With Cc1cc(N)c(S(=O)(=O)O)c(N)c1 the growth was 94.9% (inactive).
With COc1ccc2c(c1)CCc1c-2n[nH]c1-c1[nH]nc2c1CCc1cc(OC)ccc1-2 the growth was 66% (inactive).
With CCC(=O)Oc1ccc(OC)cc1 the growth was 98% (inactive).
CCOC(=O)c1ccc(Nc2sc(C(=O)c3cccc([N+](=O)[O-])c3)c(N)c2C#N)cc1 was tested, and the growth was 27.3% (inactive).
In the case of CC(C)C(C#N)(C(C)C)C(C)C, the growth is reported as 101% (inactive).
In the case of S=C1NCc2cncnc2N1, the growth is reported as 93.5% (inactive).
In the case of c1cc2cccc3c4cccc5cccc(c(c1)c23)c54, the growth is reported as 97.7% (inactive).
With CC(=O)Nc1c(C)cc(C)cc1C the growth was 109% (inactive).
In the case of OCCN1CCOCC1, the growth is reported as 104% (inactive).
In the case of CCN(CC)CCCC(C)Nc1ccnc(/C=C/c2ccc(Cl)cc2)c1 (stereo not given), the growth is reported as 38.4% (inactive).
With OCCN(CCO)C(=S)S the growth was 108% (inactive).
NC(C(=O)O)c1ccc([N+](=O)[O-])cc1 (stereo not given) was tested, and the growth was 96.5% (inactive).
In the case of CC(O)COc1ccc(-c2ccccc2)cc1 (stereo not given), the growth is reported as 102% (inactive).
In the case of COc1cc2c(cc1O)CC[C@@H]1C2CC[C@@]2(C)C1CC[C@@H]2O (stereo not given in full), the growth is reported as 33.3% (inactive).
For CC(=O)OCCC(C)CCC=C(C)C (stereo not given), the growth was 108% (inactive).
In the case of CCOC(=O)CCCS(C)(=O)=O, the growth is reported as 102% (inactive).
With C#CC(C)(O)c1ccc(Cl)cc1 (stereo not given) the growth was 84.6% (inactive).
In the case of O=C(Nc1cccc(NC(=O)Nc2cc(C(F)(F)F)ccc2Cl)c1)Nc1cc(C(F)(F)F)ccc1Cl, the growth is reported as 21.8% (inactive).
In the case of C1CNC(C2=NCCN2)=N1, the growth is reported as 99.4% (inactive).
With COc1ccc(C(O)c2ccccc2)cc1 (stereo not given) the growth was 90.6% (inactive).
CC(=O)/C(Cc1ccccc1)=N/O was tested, and the growth was 98.4% (inactive).
For Cc1cc(OCCO)cc(C)c1Cl, the growth was 111% (inactive).
For CS(=O)CC1=NC(=N)N=C1CS(C)=O (stereo not given), the growth was 100% (inactive).
For CC1(c2ccccc2)NC(=O)NC1=O (stereo not given), the growth was 111% (inactive).
With O=C1c2ccccc2C(=O)c2c1ccc(C(=O)O)c2[N+](=O)[O-] the growth was 97.2% (inactive).
For Cc1cc(NC(=O)CSCC(=O)O)no1, the growth was 96.3% (inactive).
With CCCCNC1(C#N)CCN(Cc2ccccc2)CC1 the growth was 87% (inactive).
N#CSc1cc(S(N)(=O)=O)ccc1N was tested, and the growth was 104% (inactive).
With CN1C(=O)CN2CCc3ccccc3C2c2cc(Cl)ccc21 (stereo not given) the growth was 79.8% (inactive).
For CCN(CC)c1ccc2nc3ccc(=[N+](CC)CC)cc-3oc2c1, the growth was 1.25% (active).
In the case of N#C/C(=C\c1cc(O)c(O)c(O)c1)C(N)=O, the growth is reported as 97.2% (inactive).
For O=[N+]([O-])c1cccc2nsnc12, the growth was 99.5% (inactive).
In the case of COC(=O)Nc1nc2ccc(C(=O)c3ccc(F)cc3)cc2[nH]1, the growth is reported as 33.1% (inactive).
CO[C@H]1C[C@@H]2CC[C@@H](C)[C@@](O)(O2)C(=O)C(=O)N2CCCC[C@H]2C(=O)O[C@H]([C@H](C)C[C@@H]2CC[C@@H](O)[C@H](OC)C2)CC(=O)[C@H](C)C=C(C)[C@@H](O)[C@@H](OC)C(=O)[C@H](C)C[C@H](C)/C=C/C=C/C=C1C was tested, and the growth was 60.7% (inactive).
